A short description of experiment [1]: Caspase-3/7 induction in CHO-K1 cells by small molecules, qHTS cell viability counter screen (AID 1346979). Note: nearly all actives have a fitted effect of over 35% in size. Note: potency is the fitted concentration of half-maximal effect. Summed up: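 Seeding: 1,500 CHO-K1 cells/well. Rest: 5hr, 37C. Treatment: compounds in DMSO, 16hr. Read: CellTiter-Fluor, 1hr, fluorescence.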
(In qHTS, concentration-response curves come from the screen itself.)

Experiment [2] is described as follows: Caspase-3/7 induction in CHO-K1 cells by small molecules, qHTS assay (AID 1346980). Note: nearly all actives have a fitted effect of over 15% in size. Note: potency is the fitted concentration of half-maximal effect. Summed up: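 Luminescent Caspase-Glo 3/7 read (30min, room temperature) quantified apoptosis induction. Cells were wild-type CHO-K1, treated with compound for 17hr at 37 C and 5% CO2.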
Experiment [3] deals with Nuclear receptor subfamily 1 group I member 2 (Homo sapiens) (UniProt O75469). Nature of the experiment: Human pregnane X receptor (PXR) small molecule agonists, qHTS assay (AID 1346982). Note: nearly all actives have a fitted effect of over 35% in size. Note: potency is the fitted concentration of half-maximal effect. Summed up: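 Cells: HepG2 stably carrying PXR-Luc. Medium held 5% charcoal-stripped FBS. Compounds in DMSO added after 5 hr plating, incubated 24 hr, then luminescence quantified with ONE-Glo.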
Nuclear receptor subfamily 1 group I member 2 (Homo sapiens), sequence (O75469 whole entry, looked up): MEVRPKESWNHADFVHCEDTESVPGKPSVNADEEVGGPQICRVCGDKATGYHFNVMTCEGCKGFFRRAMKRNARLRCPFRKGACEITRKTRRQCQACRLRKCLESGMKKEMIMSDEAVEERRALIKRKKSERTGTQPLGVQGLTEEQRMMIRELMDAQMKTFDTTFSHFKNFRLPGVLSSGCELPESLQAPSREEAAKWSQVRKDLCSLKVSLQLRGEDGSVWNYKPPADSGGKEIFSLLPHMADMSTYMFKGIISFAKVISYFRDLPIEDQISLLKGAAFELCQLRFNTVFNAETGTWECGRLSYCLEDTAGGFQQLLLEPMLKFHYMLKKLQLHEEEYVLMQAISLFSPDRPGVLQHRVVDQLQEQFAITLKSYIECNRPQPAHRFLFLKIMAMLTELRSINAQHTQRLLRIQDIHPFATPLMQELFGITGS

For experiment [4], the target named is Cytochrome P450 2D6 (Homo sapiens) (UniProt P10635). Nature of the experiment: Cytochrome P450 Family 2 Subfamily D Member 6 (CYP2D6) small molecule antagonists: luciferase reporter qHTS assay (AID 1671196). Note: nearly all actives have a fitted effect of over 50% in size. Note: potency is the fitted concentration of half-maximal effect. Summed up:
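Enzyme and proluciferin substrate were first combined with test chemical for 10 min at room temperature. Adding NADPH regeneration solution started a 1 h reaction, stopped with luciferin detection reagent and read by luminescence 20 min later.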
(Reporter assays use an easily measured gene product as a stand-in for the process of interest.)

Experiment [5] has as its target Cytochrome P450 2C19 (Homo sapiens) (UniProt P33261). Nature of the experiment: Cytochrome P450 Family 2 Subfamily C Member 19 (CYP2C19) small molecule antagonists: luciferase reporter qHTS assay (AID 1671197). Note: nearly all actives have a fitted effect of over 65% in size. Note: potency is the fitted concentration of half-maximal effect. Summed up: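 Enzyme-substrate mix with proluciferin substrate (P450-Glo CYP2C19 system) preincubated with compounds 10 min at room temperature; NADPH regeneration solution added, 37C for 1 h; detection reagent stops reaction, luminescence read after 20 min. Ketoconazole positive control.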

The target in experiment [6] is Cytochrome P450 2C9 (Homo sapiens) (UniProt P11712). The experiment can be described thus: Cytochrome P450 Family 2 Subfamily C Member 9 (CYP2C9) small molecule antagonists: luciferase reporter qHTS assay (AID 1671198). Note: nearly all actives have a fitted effect of over 50% in size. Note: potency is the fitted concentration of half-maximal effect. Summed up:
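Enzyme-substrate mix preincubated with compound 10 min at room temperature; reaction started with NADPH regeneration solution, 1 h 37C. Luminescent luciferin product read after 20 min detection reagent.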

The nature of experiment [7]: Caspase-3/7 induction in HepG2 cells by small molecules, qHTS cell viability counter screen (AID 1346981). Note: nearly all actives have a fitted effect of over 30% in size. Note: potency is the fitted concentration of half-maximal effect. Summed up:
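Cell viability is measured as a cytotoxicity counter screen alongside the Caspase-Glo 3/7 readout in identical wells. Wild-type HepG2 cells are treated with test compounds for 16 hr at 37 C before CellTiter-Fluor addition and a 1-hr incubation.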

The target in experiment [8] is Nuclear receptor subfamily 1 group I member 2 (Rattus norvegicus) (UniProt Q9R1A7). Nature of the experiment: Rat pregnane X receptor (rPXR) activation by small molecules, qHTS assay (AID 1346983). Note: nearly all actives have a fitted effect of over 20% in size. To be noted: rPXR luciferase reporter cells, One-Glo luminescence, 24 h; max activation: active compounds read high. Summed up: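 Luminescent readout (One-Glo luciferase, 30 min room temperature) followed 24 hr compound treatment at 37 C of rPXR cells plated 2,000 per well and preincubated 5hr; qHTS format with compounds delivered in DMSO.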
Nuclear receptor subfamily 1 group I member 2 (Rattus norvegicus), sequence (Q9R1A7 whole entry, looked up): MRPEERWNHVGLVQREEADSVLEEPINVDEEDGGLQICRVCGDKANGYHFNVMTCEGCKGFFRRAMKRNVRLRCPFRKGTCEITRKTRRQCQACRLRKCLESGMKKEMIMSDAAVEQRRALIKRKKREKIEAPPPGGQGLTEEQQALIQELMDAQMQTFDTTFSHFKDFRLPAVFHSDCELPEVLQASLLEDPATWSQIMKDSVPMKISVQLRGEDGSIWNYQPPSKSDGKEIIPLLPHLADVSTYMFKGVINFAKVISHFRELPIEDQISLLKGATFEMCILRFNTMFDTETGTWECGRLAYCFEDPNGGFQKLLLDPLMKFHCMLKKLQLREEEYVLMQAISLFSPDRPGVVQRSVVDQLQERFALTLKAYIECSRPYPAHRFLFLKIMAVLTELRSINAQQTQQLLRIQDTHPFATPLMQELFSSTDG

Experiment [9] deals with Nuclear receptor subfamily 1 group I member 2 (Homo sapiens) (UniProt O75469). Nature of the experiment: Human pregnane X receptor (PXR) activation by small molecules, qHTS assay (AID 1346985). Note: nearly all actives have a fitted effect of over 40% in size. Note: potency is the fitted concentration of half-maximal effect. Summed up:
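DPX-2 cells (HepG2 co-transfected with a PXR response element and a CYP3A4-promoter luciferase construct) were seeded at 2,000 per well, rested 5 hr at 37C, then exposed to DMSO-dissolved compounds for 24 hr. Activation was read as luciferase luminescence.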

Experiment [10] shares this target. The experiment can be described thus: CYP3A4 induction through human pregnane X receptor (PXR) by small molecules, qHTS assay (AID 1346984). Note: nearly all actives have a fitted effect of over 40% in size. Note: potency is the fitted concentration of half-maximal effect. Summed up:
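Quantitative HTS in DPX-2 cells, i.e. HepG2 transfected with PXR response element and CYP3A4-promoter luciferase. Compounds in DMSO incubated 24hr at 37C; then P450-Glo CYP3A4 substrate, 3uM final, 3hr; One-Glo luminescence.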

SMILES strings stand for the structures. A number with no mark means an inactive call. Inconclusive results are not listed. Activity calls are given as the source filed them. Calls come from the whole dose curve; as a rule, active = well fitted curve in the direction sought with a large enough effect in the repeat runs; inconclusive = weak or mixed curves; inactive = no such curve, though single readings can be large; an effect the other way counts as inactive or inconclusive.
% is set by controls: 0 for no effect and ±100 for the full control effect.

Cytochrome P450 2D6 (Homo sapiens), sequence (P10635 whole entry, looked up): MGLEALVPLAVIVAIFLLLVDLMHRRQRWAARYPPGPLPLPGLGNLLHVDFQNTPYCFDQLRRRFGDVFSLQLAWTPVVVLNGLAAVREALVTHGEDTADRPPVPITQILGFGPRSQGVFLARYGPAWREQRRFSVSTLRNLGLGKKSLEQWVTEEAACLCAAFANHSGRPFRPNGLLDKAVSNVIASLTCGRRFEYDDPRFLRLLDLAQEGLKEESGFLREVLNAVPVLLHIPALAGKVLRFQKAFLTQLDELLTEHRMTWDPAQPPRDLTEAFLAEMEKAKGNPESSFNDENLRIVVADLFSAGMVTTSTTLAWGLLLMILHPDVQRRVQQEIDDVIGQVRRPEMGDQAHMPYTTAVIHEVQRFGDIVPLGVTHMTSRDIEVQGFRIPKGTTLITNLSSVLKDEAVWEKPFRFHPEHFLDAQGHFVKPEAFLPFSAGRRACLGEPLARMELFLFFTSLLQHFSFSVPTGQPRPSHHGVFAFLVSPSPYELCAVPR
Cytochrome P450 2C9 (Homo sapiens), sequence (P11712 whole entry, looked up): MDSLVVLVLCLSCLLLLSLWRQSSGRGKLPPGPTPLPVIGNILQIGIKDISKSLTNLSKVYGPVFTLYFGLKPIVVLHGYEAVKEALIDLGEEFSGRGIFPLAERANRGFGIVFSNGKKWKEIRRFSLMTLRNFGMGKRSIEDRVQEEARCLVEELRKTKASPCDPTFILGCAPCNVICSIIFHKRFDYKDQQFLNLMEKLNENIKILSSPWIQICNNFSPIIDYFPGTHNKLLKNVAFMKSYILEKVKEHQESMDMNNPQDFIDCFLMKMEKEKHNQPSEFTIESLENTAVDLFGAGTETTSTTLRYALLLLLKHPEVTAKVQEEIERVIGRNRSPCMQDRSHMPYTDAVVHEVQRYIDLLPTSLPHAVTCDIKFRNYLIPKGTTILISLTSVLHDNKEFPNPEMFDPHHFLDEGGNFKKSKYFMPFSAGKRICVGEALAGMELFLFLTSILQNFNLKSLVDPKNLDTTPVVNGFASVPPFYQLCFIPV
Cytochrome P450 2C19 (Homo sapiens), sequence (P33261 whole entry, looked up): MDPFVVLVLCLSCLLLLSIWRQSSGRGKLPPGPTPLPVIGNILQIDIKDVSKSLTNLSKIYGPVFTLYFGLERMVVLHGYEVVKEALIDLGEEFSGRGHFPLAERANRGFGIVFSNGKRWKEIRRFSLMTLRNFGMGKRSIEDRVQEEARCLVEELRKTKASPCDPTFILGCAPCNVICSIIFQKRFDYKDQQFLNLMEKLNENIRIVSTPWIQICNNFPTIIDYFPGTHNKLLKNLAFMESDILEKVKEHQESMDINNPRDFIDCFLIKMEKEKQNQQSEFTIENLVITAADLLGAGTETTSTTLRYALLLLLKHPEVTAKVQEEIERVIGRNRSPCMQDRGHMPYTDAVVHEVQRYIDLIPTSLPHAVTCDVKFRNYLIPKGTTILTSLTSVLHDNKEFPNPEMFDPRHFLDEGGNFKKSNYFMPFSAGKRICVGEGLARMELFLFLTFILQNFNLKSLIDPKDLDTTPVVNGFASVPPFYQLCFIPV

Take `Cc1oc(-c2ccccc2)nc1CCC(=O)c1ccc(CC2SC(=O)NC2=O)cc1` (stereo unspecified): the Potency in experiment [1] was 21.1 µM (active); in experiment [5], 11 µM (active); in experiment [6], 7.76 µM (active). In addition, the Potency result in experiment [2], in experiment [3] and in [4] was “inactive” in each case.
On to `CC(C)(C)c1ccc(C(=O)CCCN2CCC(OC(c3ccccc3)c3ccccc3)CC2)cc1`, for which the Potency is 18.8 µM (active) in experiment [1], 21.1 µM (active) in experiment [2] and 29.8 µM (active) in experiment [7]. Moreover, in experiment [8], the max activation was -2.11%.
Turning to `COc1ccc(CN2CCN(C(c3ccc(F)cc3)c3ccc(F)cc3)CC2)c(OC)c1OC`, the Potency in experiment [1] was 26.6 µM (active); in [7], 26.6 µM (active); in experiment [4], 4.9 µM (active); in experiment [6] it was 11 µM (active). Further, the Potency entry in experiment [2] and in [9] was “inactive” throughout.
Turning to `O=C(Nc1ccc(Oc2ccc(Cl)cc2)c(Cl)c1)c1cc(I)cc(I)c1O`, the Potency entry in experiment [1] and in [2] was “inactive” throughout. Also, the Potency in experiment [3] was 26.6 µM (active); in experiment [10] it was 22.4 µM (active); in experiment [9], 22.4 µM (active); in [6] it was 38.9 µM (active). The max activation in experiment [8] is -12.9%.
`CN(C/C=C/C#CC(C)(C)C)Cc1cccc2ccccc12`: the Potency result in experiment [1], in experiment [2] and in experiment [7] was “inactive” each time. In experiment [8], the max activation is 0.136%. In addition, the results for the Potency in [4], in experiment [5] and in experiment [6] were 0.275 µM (active), 17.4 µM (active) and 15.5 µM (active), respectively.
Consider `Cc1[nH]cnc1C[C@H]1CCc2c(C)c3ccccc3n2C1=O`, for which the Potency is 47.4 µM (active) in experiment [1]; 59.6 µM (active) in [3]; 4.37 µM (active) in [4]; 1.95 µM (active) in [5]; 0.49 µM (active) in experiment [6]. Moreover, the Potency entry in experiment [2] is “inactive”.
`O=C1c2c(O)ccc(Nc3ccc(CCO)cc3)c2C(=O)c2c([N+](=O)[O-])ccc(O)c21`: the Potency in experiment [1] is 54.5 µM (active); in [7], 54.5 µM (active); in experiment [5], 39.9 µM (active); in experiment [6] it was 10 µM (active). Moreover, the Potency entry in experiment [2] was “inactive”.
As for `CC(C)(C)C(=O)OCOC(=O)[C@@H]1N2C(=O)[C@@H](NC(=O)[C@H](N)c3ccccc3)[C@H]2SC1(C)C`, the Potency result in experiment [1], in experiment [2], in experiment [7], in [10], in experiment [9] and in experiment [4] was “inactive” throughout. Moreover, the Potency entry in experiment [5] was “inactive”. Moreover, the Potency in experiment [6] was 24.5 µM (active).
In the case of `CCOC(=O)c1nc(C(Cl)(Cl)Cl)n(-c2ccc(Cl)cc2Cl)n1`, the Potency is 54.5 µM (active) in [1]; 19.3 µM (active) in [3]; 14.2 µM (active) in [4]; 5.03 µM (active) in experiment [5]; 3.17 µM (active) in experiment [6]. The Potency entry in experiment [2] is “inactive”.
For `N#CC1(c2ccc(F)cc2)CCC(=O)CC1`, the Potency result in experiment [1], in experiment [2], in experiment [7], in experiment [3] and in [6] was “inactive” throughout.
As for `CC1=NC(C)OC1C` (stereo unspecified), the Potency result in experiment [1], in [2], in [7] and in experiment [6] was “inactive” each time.
With `O=C(Nc1cccc(C(F)(F)F)c1)c1cc(Br)cc(Br)c1O`, the Potency in experiment [1] is 6.86 µM (active); in [3], 17.2 µM (active); in [5] it was 56.4 µM (active); in [6] it was 14.2 µM (active). In addition, the Potency result in [2], in [10], in experiment [9] and in [4] was “inactive” throughout.
Regarding `C[C@H]1[C@H]2CC[C@H]3[C@@H]4CC=C5C[C@@H](N(C)C)CC[C@]5(C)[C@H]4CC[C@]23CN1C`, the Potency result in experiment [1], in experiment [2], in experiment [7], in [5] and in experiment [6] was “inactive” each time.
Regarding `CN(C)CCCOC1(Cc2ccccc2)CCCCCC1`, the Potency result in [1], in experiment [2], in experiment [7] and in [6] was “inactive” in each case.
Take `O=Cc1cc(O)ccc1Br`: the Potency result in [1], in experiment [2] and in experiment [7] was “inactive” throughout. Besides, the Potency was 36.1 µM (active) in experiment [5] and 45.4 µM (active) in experiment [6].
For the molecule `NNc1nc(-c2ccc([N+](=O)[O-])cc2)cs1`, the Potency in experiment [1] is 27.3 µM (active); in [7], 30.6 µM (active); in experiment [4], 14.2 µM (active); in [6], 5.64 µM (active). The Potency entry in experiment [2] is “inactive”.

The record behind these values is PubChem BioAssay (Tox21).
